Screens from PubChem BioAssay.
Shiga inhibitor = A qHTS for Small Molecule Inhibitors of Shiga Toxin. Vero cells, Shiga toxin protein synthesis inhibition reporter. inhibition, % at 38.7 µM. 9.2% of 290,000 active. AID 2315, 2010; in the data active = inhibition mostly above about 28%, no sharp cut-off; inactive = mostly below about 43%
NS1 inh = qHTS Assay for Inhibitors of Influenza NS1 Protein Function. 0.4% of 270,000 active. AID 2326, 2010. Potency, µM (highest dose often 46.1 µM); calls by dose curve; note: actives are rising curves; nearly all actives have a fitted effect of over 50% in size
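OD600 was taken as the measure of yeast growth restored by compound in an NS1-expressing S. cerevisiae strain. Cells had been washed out of glucose medium and diluted 1:100 into galactose -URA medium, pH 6.0.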
Pf growth 48h = Primary qHTS for delayed death inhibitors of the malarial parasite plastid, 48 hour incubation | 5.9% of 310,000 active | Potency, µM (doses to about 28.7 µM), most hits filed as inhibitors | P. falciparum luciferase growth in erythrocytes, 48 h | AID 504832, 2011
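First compound was added to culture medium, then infected red cells at 0.1% parasitemia and 2% hematocrit (final). After incubation at 37 C under 5% CO2, luciferase detection reagent was dispensed and light output recorded.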
CHX counter = Cycloheximide Counterscreen for Small Molecule Inhibitors of Shiga Toxin | cell reporter, cycloheximide protein synthesis inhibition counterscreen | max response, % | 12% of 300,000 active | AID 2314, 2010; in the data active = max response mostly above about 13%, no sharp cut-off; inactive = mostly below about 14%; note: read at 38.3 µM for the half of the compounds with a filed dose
SARS PLP yeast = qHTS of Yeast-based Assay for SARS-CoV PLP | S. cerevisiae expressing SARS-CoV PLpro, growth rescue | Potency, µM (highest dose often 32.9 µM), hits mostly activators | 0.19% of 330,000 active; calls by dose curve; note: nearly all actives have a fitted effect of over 55% in size
Pf growth 96h = Primary qHTS for delayed death inhibitors of the malarial parasite plastid, 96 hour incubation; P. falciparum luciferase reporter growth, 96 h; Potency, µM (titrated, usually from 28.7 µM), actives largely listed as inhibitors; 6.9% of 320,000 active
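Parasite growth measured via integrated firefly luciferase reporter in P. falciparum. Infected erythrocytes at 2% hematocrit, 0.05% parasitemia final were treated 96 hours at 37 C under 5% CO2, and luminescence was read.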
A number is an active result; . = inactive; ? = inconclusive; / = not tested or not shown; + = active, no number; ! = not confirmed by another sample; [ ] = remark or other dose. Rows were chosen to be rich in hits. Some 21% of all compounds tested hit in one or more screens of this group. Unless noted, calls come from the whole dose curve; as a rule, active = well fitted inhibition curve with a large enough effect; inconclusive = small, poorly fitted or top-dose-only effect, or another doubt; inactive = no such curve, though single readings can be large or run the other way.

SMILES	Shiga inhibitor	NS1 inh	Pf growth 48h	CHX counter	SARS PLP yeast	Pf growth 96h
CCOc1ccc(NC(=O)c2csc3c2CCCC3)cc1	.	.	.	36	.	.
CCn1ncc(Cl)c1C(=O)Nc1cc([N+](=O)[O-])ccc1OC	.	.	.	.	.	.
COc1cc2c3c(c1)C1(C(=O)N3C(C)(C)C=C2C)C(C#N)=C(N)Oc2cc(C)oc(=O)c21 (stereo not drawn)	.	.	5.86µM	.	.	.
Cc1c(Nc2ncccc2C(=O)O)cccc1C(F)(F)F	/	/	.	/	/	.
Cc1ccc(Cn2nnnc2CN2CCC(NC(=O)C(C)(C)C)CC2)cc1	.	.	.	.	.	.
CC(=O)C1=C(O)C(=O)N(CCCn2ccnc2)C1c1ccc(C)cc1 (stereo not drawn)	.	.	.	.	.	.
COC(=O)c1cn[nH]c1NC(=S)Nc1ccc(Cl)c(Cl)c1	118	.	/	71	.	.
O=C(NCCN1CCOCC1)c1csc2c1CCCCC2	.	.	.	.	.	.
COC(=O)c1cc(-c2ccc(OC)cc2)n[nH]1	103.4	.	.	27.5	.	.
Cc1cc(/C=C2\SC(=S)N(C)C2=O)c(C)n1-c1cccc(O)c1	107.5	.	.	58.8	.	.
NC(=O)c1ccc(S(=O)(=O)N2CCSCC2)cc1	.	.	.	.	.	10.4µM
CCc1cc2c(=O)c(-c3nc4ccccc4n3C)coc2c(CN2CCCC(C)C2)c1O (stereo not drawn)	.	.	?	.	.	?
CCOC(=O)Cc1csc(NC(=O)c2ccc3ccccc3n2)n1	.	.	.	.	.	.
Cc1cc(C)n2nc(Nc3ccccc3)cc2n1	88	?	.	28	.	?
O=C(NCCNc1ccc([N+](=O)[O-])cc1C(F)(F)F)c1ccccc1	.	.	?	.	.	13.1µM
O=C(CCN1CCN(Cc2ccccc2)CC1)Nc1ccc(OCc2ccccc2)cc1	.	.	/	.	.	?
CC1(c2ccccc2)CC(c2ccccc2)=Nc2ccccc2N1 (stereo not drawn)	91	.	?	57	.	.
Cn1ncc(Cl)c1C(=O)Nc1ccc2c(c1)OCO2	.	.	.	21	.	.
Cc1ccc(NC(=O)CSc2ncn[nH]2)cc1	.	/	.	14	.	.
O=C(c1ccc(-c2ccccc2)cc1)N1CCN(c2ccccc2)CC1	.	.	.	13.2	.	.
CCOC(=O)CN1C(c2ccc(O)cc2)Nc2ccc(Br)cc2C1c1ccccc1 (stereo not drawn)	.	.	?	.	.	3.29µM
CC(C)Sc1nc2ccc(Br)cc2[nH]1	88.2	.	.	36.3	.	.
O=C(Nc1ccccc1N1CCCC1)C1CCCO1 (stereo not drawn)	/	/	.	/	.	.
CCOc1cccc(NC(=O)C2CC(=O)NC(=Nc3ccccc3)S2)c1 (stereo not drawn)	.	.[9.22 µM]	.	.	.	/
Cc1[nH]c2ccccc2c1SCc1nnc(SCc2ccccc2)n1C	.	.	?	.	.	?
SMILES	Shiga inhibitor	NS1 inh	Pf growth 48h	CHX counter	SARS PLP yeast	Pf growth 96h
CC(=O)C1=C(O)C(=O)N(c2ccccn2)C1c1ccc(Cl)cc1 (stereo not drawn)	66	.	.	27	.	.
COc1ccc([N+](=O)[O-])cc1N(CC(O)CN(CC(C)C)CC(C)C)S(=O)(=O)c1ccccc1 (stereo not drawn)	.	.	9.28µM	.	.	?
Clc1cncc(Cl)c1N/N=C/c1ccccc1	48.1	.	.	28.8	.	.
N/C(=N\OC(=O)C1CCCCC1)c1ccc(Cl)cc1	.	.	.	28.4	/	?
CCOC(=O)c1nc2ccccc2s1	61	.	.	27	.	.
COc1ccc(NS(=O)(=O)c2cc(NC(=O)CCNC(C)=O)ccc2N2CCCCC2)cc1	/	/	9.28µM	/	.	?
COc1ccc(C(C(=O)NC2CCCC2)N(Cc2ccccc2)C(=O)c2nsc(Cl)c2Cl)cc1 (stereo not drawn)	.	.	?	.	.	?
O=C(C1CCN(Cc2cccs2)CC1)N1CCN(Cc2ccc3c(c2)OCO3)CC1	.	/	.	.	.	.
O=C(NNc1nc(-c2ccccc2)cs1)c1cccs1	.	.	?	.	.	?
COc1ccc(CSc2nnc(-c3ccncc3)n2C)cc1F	69.7	.	?	.	.	.
Cc1ccc2ccc(S(=O)(=O)NCc3ccccn3)cc2c1	39	.	.	.	.	.
Cc1cc(C(=O)CS(=O)(=O)c2ccccc2)cc(C)c1O	44	.	.	19	.	.
CC(C)CCNC(=O)C1CCCN(S(=O)(=O)c2ccc3c(c2)CC(C)N3C(=O)C2CC2)C1 (stereo not drawn)	.	.	.	.	.	.
CCN(CC)C(=O)c1sc(NC(=O)c2ccc(Br)o2)c(C(=O)OC)c1C	.	.	/	.	.	.
Cc1cccc(NC(=O)c2cc3ccccc3oc2=O)c1	/	.	.	41	.	.
CCc1nccc2c1[nH]c1ccccc12	/	/	.	/	.	?
COc1ccc2[nH]c(-c3ccccc3)cc2c1	88	.	.	74	.	.
CC(C)C1O[C@H](/C=C\c2ccccc2)OCC1(C)C (stereo partly drawn)	/	.	/	/	/	/
Cn1cc(CN2CCC(n3nccc3NC(=O)CCOc3ccccc3)CC2)cn1	.	.	.	.	.	.
CC(/C=C/c1ccccc1F)=N\NC(=O)c1ccccc1	159.8	/	.	55.2	.	.
CCN(C(=O)Cn1cnc2c(nc3n2CCCCC3)c1=O)c1cccc(Cl)c1	.	.	.	.	.	.
CN(C)c1cc[n+](CC(=O)Nc2ccc(OC(F)F)cc2)cc1	.	.	2.33µM	.	.	0.465µM
CS(=O)(=O)c1ccc(Cl)c(NC(=O)COC(=O)COc2ccc3c(c2)CCC3)c1	/	/	.	/	.	.
COC(=O)c1[nH]c2cccc(OC)c2c1NC(=O)CCN1CCN(c2ccccc2OC)CC1	.	.	?	.	.	.
CCOc1ccc(C(=O)Nc2cc(-c3nc4ccccc4[nH]3)ccc2C)cc1[N+](=O)[O-]	.	.	?	.	.	.
Cc1nnc(SCC(=O)N(C)c2ccccc2)n1Cc1ccccc1	.	.	.	.	.	?
CCCCNc1c(-c2ccc(OC)c(SC3CCCCC3)c2)nc2ccc(Cl)cn12	/	/	/	/	.	/
Cc1cc(=O)n2nc(N3CCC(C(=O)NCc4ccccc4)CC3)sc2n1	.	.	.	.	.	.
